# Assay results reported in article PMC4336329 (PLoS ONE, 2015).
# Among all 310,000 compounds or so, about 14,000 (4.5%) showed an effect of 50% or more. Effects have a minus sign here. For the sample, strong results were picked, then their nearest neighbours and some compounds at random.
# Biological target: human ether-à-go-go-related gene (hERG) potassium channel (human, UniProt Q12809)
# Experiment: primary screen, population patch clamp on CHO cells stably expressing hERG; higher = less effect of the substance
# 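Note: peak tail current of the secondary pulse compared with the same well before compound.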
# Sequence of human ether-à-go-go-related gene (hERG) potassium channel (Q12809 whole entry, looked up): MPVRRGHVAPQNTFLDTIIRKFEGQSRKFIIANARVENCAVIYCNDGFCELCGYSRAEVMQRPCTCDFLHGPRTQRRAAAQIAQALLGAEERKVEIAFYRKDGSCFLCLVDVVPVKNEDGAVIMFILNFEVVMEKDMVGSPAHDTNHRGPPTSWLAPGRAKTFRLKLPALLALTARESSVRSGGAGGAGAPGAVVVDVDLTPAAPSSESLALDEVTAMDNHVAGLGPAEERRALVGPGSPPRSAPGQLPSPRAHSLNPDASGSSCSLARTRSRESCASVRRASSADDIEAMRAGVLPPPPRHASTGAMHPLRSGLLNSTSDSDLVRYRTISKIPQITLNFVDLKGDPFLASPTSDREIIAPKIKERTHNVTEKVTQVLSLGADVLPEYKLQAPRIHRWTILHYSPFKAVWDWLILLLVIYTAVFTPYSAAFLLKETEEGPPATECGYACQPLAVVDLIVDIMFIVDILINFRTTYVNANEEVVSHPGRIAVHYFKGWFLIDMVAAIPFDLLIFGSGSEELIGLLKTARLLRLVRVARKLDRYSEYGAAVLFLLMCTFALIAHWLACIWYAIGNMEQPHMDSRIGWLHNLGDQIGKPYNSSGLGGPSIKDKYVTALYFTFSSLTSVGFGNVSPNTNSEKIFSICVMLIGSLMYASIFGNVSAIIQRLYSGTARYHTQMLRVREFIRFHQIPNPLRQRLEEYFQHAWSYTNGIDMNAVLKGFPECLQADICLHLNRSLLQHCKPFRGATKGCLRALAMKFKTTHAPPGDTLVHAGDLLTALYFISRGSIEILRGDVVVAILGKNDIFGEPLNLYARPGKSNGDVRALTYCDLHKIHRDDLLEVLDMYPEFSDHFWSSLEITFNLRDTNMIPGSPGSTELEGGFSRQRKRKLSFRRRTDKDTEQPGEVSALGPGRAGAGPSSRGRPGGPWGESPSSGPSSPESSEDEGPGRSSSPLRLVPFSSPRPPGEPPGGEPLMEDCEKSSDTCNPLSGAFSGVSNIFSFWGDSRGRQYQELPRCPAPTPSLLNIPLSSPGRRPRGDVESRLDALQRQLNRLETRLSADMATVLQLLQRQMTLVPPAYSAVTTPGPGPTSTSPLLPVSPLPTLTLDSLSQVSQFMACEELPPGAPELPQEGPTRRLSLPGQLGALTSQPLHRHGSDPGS
row,Structure (SMILES),"hERG current change (%, negative = inhibition) at 10uM [%]"
1,O=C(Cn1c(=O)n(Cc2ccco2)c(=O)c2c3c(sc21)CCCC3)Nc1ccccc1,18
2,O=C(CC1SC(=O)N(Cc2ccccc2)C1=O)Nc1nccs1 (stereo not shown),3.22
3,Cc1ccc(C)c(NS(=O)(=O)c2cc(C(=O)Nc3ccccc3-c3ccccc3)ccc2C)c1,18.2
4,CCOc1ccccc1CNCCNC(=O)c1nonc1N.Cl,-13.5
5,Cc1cccc(Nc2nc3c(s2)CCCC3)c1,-8.11
6,CC/C(=N\O)c1ccc(OC)c(OC)c1,21.1
7,Cc1nn(-c2ccccc2)c(C)c1C(=O)OCC(=O)N1CC(=O)Nc2ccccc21,1.89
8,CC(=O)Nc1c2c(nn1-c1cccc(Cl)c1)CS(=O)C2 (stereo not shown),-1.6
9,CC(C)n1cc(CN2CCC(n3nccc3NC(=O)CCCc3ccccc3)CC2)cn1,-26
10,NS(=O)(=O)c1ccc(CCNC(=O)c2ccc(-c3ccccc3)cc2)cc1,9.92
11,CC(C)OCCCNC(=O)COc1ccc2oc3c(c2c1)CCCC3,-4.97
12,CCOCc1[nH]c(=S)[nH]c(=O)c1Cc1ccc(OC(C)C)cc1,-58.8
13,O=C(Cc1ccc(F)cc1)OCC(=O)c1cc2ccccc2o1,-2.43
14,CC(C)(C)c1nc(CN2CCCCC2)cc(CN2CCCCC2)c1O,-24.2
15,Cc1ccc(C2Nc3cccc4cccc(c34)N2)s1,-4.53
16,O=[N+]([O-])c1ccc(N=NN(CCO)CCO)cc1,-75.3
17,C/C=C/c1ccc(OCCCNC(C)CC)c(OC)c1.O=C(O)C(=O)O (stereo not shown),-14
18,CN(c1ccccc1)S(=O)(=O)c1ccc(Cl)c(C(=O)NCc2ccccc2CN2CCCC2)c1,-65.9
19,COC(=O)c1cc(C(=O)c2ccc(Cl)cc2Cl)cn1C,-16.4
20,COc1cccc(N2CCN(CC(=O)Nc3ccc(S(=O)(=O)N4CCCCCC4)cc3)CC2)c1,-21.9
21,O=C(Nc1cccnc1)c1ccc(Cl)c(S(=O)(=O)N2CCCCCC2)c1,-31.6
22,C=CCOc1ccccc1CNCCNC(=O)c1nonc1N.Cl,-22.8

row,Structure (SMILES),"hERG current change (%, negative = inhibition) at 10uM [%]"
1,O=C(c1sc2ccccc2c1Cl)N1CCN(c2ccccn2)CC1,-68.7
2,COc1ccc(/C=N/NC(=O)c2ccncc2)cc1CN1CCN(c2ccc(F)cc2)CC1,-77
3,COc1cc2c(C(=O)N3CCN(C)CC3)c(C)n(C)c2cc1Br,-9.17
4,N#CCC(=O)N/N=C/c1ccc(N2N=C(c3ccccc3)CC2c2ccccc2)cc1 (stereo not shown),25
5,Cc1cccn2c(=O)c3cc(C(=O)NCCc4ccccc4)c(=N)n(CC4CCCO4)c3nc12 (stereo not shown),-82.3
6,c1ccc2c(c1)[nH]c1c(NCC3CCCO3)ncnc12 (stereo not shown),11
7,O=C1NC(=O)C2(Cc3ccccc3N3CCCC32)C(=O)N1c1cccc(Cl)c1 (stereo not shown),-18.1
8,CCOC(=O)N1CCN(S(=O)(=O)c2ccc([N+](=O)[O-])cc2)CC1,-23.9
9,COc1ccccc1-c1noc(Cn2cc(S(=O)(=O)N3CCCC3)ccc2=O)n1,-3.72
10,COc1cccc(NC(=O)[C@H](Cc2ccccc2)NC(=O)[C@@H]2Cc3ccccc3CN2)c1,-2.99
11,O=[N+]([O-])c1ccccc1OCC(O)CN1CCN(CC(O)COc2ccccc2[N+](=O)[O-])CC1 (stereo not shown),-60.2
12,COc1ccccc1C(=O)Nc1ccnn1C1CCN(C(=O)c2cnsn2)CC1,-62.2
13,Cc1ccc(-c2csc(NC(=O)c3ccc([N+](=O)[O-])o3)n2)cc1,6.85
14,CCCc1nnc(SCC(=O)Nc2ccc(OCC)cc2)n1N,-3.79
15,COc1cccc(N2CC(C(=O)Nc3nnc(SCC(=O)N4CCOCC4)s3)CC2=O)c1 (stereo not shown),18.1
16,O=C(CN1CCN(c2cccc(Cl)n2)CC1)N1CC(O)CO1 (stereo not shown),19.6
17,O=C(/C=C/c1ccccc1Cl)N(Cc1ccc(Cl)cc1)C1CCS(=O)(=O)C1 (stereo not shown),1.48
18,O=C(c1ccc(CS(=O)c2ccccc2Cl)o1)N1CCN(c2ccccc2)CC1 (stereo not shown),-38.2
19,CCOC(=O)c1c2n(c3c(NCc4ccccc4)ncnc13)CCCC2,-76.3
20,COc1ccc(N(C)C(=O)CCS(=O)(=O)c2cccc3nonc23)c(OC)c1,1.11
21,O=[N+]([O-])c1ccc(N2CCN(Cc3ccc(Br)o3)CC2)cc1,-65.1
22,CC(C)c1ccc(Nc2nc(Cl)nc(Cl)n2)cc1,19.1

row,Structure (SMILES),"hERG current change (%, negative = inhibition) at 10uM [%]"
1,Cn1nc(C(F)(F)F)c(-c2ccccc2)c1NC(=O)c1ccco1,-3.07
2,CCC(=O)c1ccc(OCC(O)CN2CCN(S(=O)(=O)c3ccc(NC(C)=O)cc3)CC2)cc1 (stereo not shown),-20.5
3,CCOc1ccc(S(=O)(=O)NNC(=S)Nc2ccc(Br)cc2)cc1,5.35
4,Cc1c(CN(C)C(=O)c2nn(C)cc2[N+](=O)[O-])cnn1C,8.63
5,CCC(=O)N1CCc2cc(Br)cc(S(=O)(=O)NCCN3CCCCC3CC)c21 (stereo not shown),-20.4
6,Fc1ccc(Oc2nnnn2-c2ccccc2)cc1,44.8
7,CC(C)c1cccc(C(C)C)c1NC(=O)CN1C(=O)NC2(CCCC2)C1=O,14.8
8,CC1CCc2ccc(F)cc2N1S(=O)(=O)c1cccs1 (stereo not shown),2.36
9,COC(=O)c1cccc(N(CC(=O)NC2CCCC2)C(=O)CNC(=O)c2cccs2)c1,-1.26
10,Cc1ccc(N(C)S(=O)(=O)c2ccc(-c3cnc(C4CC4)o3)cc2)cc1,8.38
11,CC(C)c1ccc(C(=O)CC2(O)C(=O)N(CN3CCOCC3)c3ccccc32)cc1 (stereo not shown),10.4
12,Cc1ccc(N2CC(C(=O)OCC(=O)c3ccc[nH]3)CC2=O)cc1 (stereo not shown),-24.2
13,C[C@@H]1CC[C@]2(O[C@H](CCO)C[C@@H](O)[C@@H]2O)O1,0.536
14,CCOC(=O)Nc1cccc(NC(=O)c2cc(OC)cc(OC)c2)c1,-53.7
15,Cc1c(Nc2nc(C(F)(F)F)nc3ccccc23)c(=O)n(-c2ccccc2)n1C,-1.37
16,Cc1ccccc1OCCC(=O)OCC(=O)c1c(N)n(CC(C)C)c(=O)n(C)c1=O,-75.2
17,CCCCCCn1c(SCC(C)C)nc2c1c(=O)[nH]c(=O)n2C,10.3
18,CN(CCCC(=O)NCCc1ccccc1)S(=O)(=O)c1ccc([N+](=O)[O-])cc1,-37.6
19,O=C(Nc1ccc(SC(F)F)cc1)c1ccc2nccnc2c1,-17.1
20,CCN1C(=O)CC(N2CCN(c3ccc(Cl)cc3)CC2)C1=O (stereo not shown),-14
21,COc1ccc(NC(=O)c2ccc(Cl)c(S(=O)(=O)N3CCc4ccccc4C3)c2)cn1,-46.8
22,Cc1ccc(-c2nnc(SCC#CCOC(=O)c3ccco3)o2)cc1,-6.36

row,Structure (SMILES),"hERG current change (%, negative = inhibition) at 10uM [%]"
1,O=C1c2ccccc2C(=O)N1CCCc1c[nH]c2ccc(Cl)cc12,-19.3
2,CCCNC(=O)NC(C)C12CC3CC(CC(C3)C1)C2 (stereo not shown),-12.6
3,Cc1ccc(OC(C)C(=O)Nc2ccccc2C(=O)N2CCN(C)CC2)cc1 (stereo not shown),-5.11
4,COc1ccc(OCc2cc(C(=O)N3CCCCCC3)no2)c(Cl)c1,-11.7
5,O=C(N/N=C/c1coc2ccccc2c1=O)c1ccccc1Br,-0.324
6,CN1CCC(=O)N([C@H](CSc2ccc(Br)cc2)c2ccccc2)CC1,-83.7
7,CCOc1ccc(/C=N/NC(=O)c2ccccc2O)cc1CN1CC2CC(C1)c1cccc(=O)n1C2 (stereo not shown),-16.7
8,COc1ccc(NS(=O)(=O)c2ccc(N3CCCC3)c(NC(=S)Nc3cccc(S(=O)(=O)N(C)C)c3)c2)cc1,18.1
9,O=[N+]([O-])c1ccccc1S(=O)(=O)NCCSc1ccccc1,4.87
10,COc1ccc(CNC(=O)CN(C(=O)c2csnn2)c2ccc(F)cc2)cc1,-5.15
11,CCc1cc(C(=O)c2ccc(OC)cc2)c(N)s1,-12.7
12,CCOc1ccc(C(=O)CCC(=O)N2CCN(S(=O)(=O)c3cccc(F)c3)CC2)cc1,-30.7
13,CCc1ccc(CN(C)C(=O)CCc2nnc(CCc3ccccc3OC)o2)nc1,-1.47
14,Cc1nnc(SCC(=O)N2CCN(S(=O)(=O)c3ccc(Cl)cc3)CC2)n(N)c1=O,-19
15,CCCOc1ccc(N2CC(C(=O)Nc3ccc(N4CCOCC4)cc3)CC2=O)cc1 (stereo not shown),36
16,CC(=O)c1cccc(NC(=O)CSc2nc(=O)n(CCCN3CCOCC3)c3c2CCC3)c1,-29.1
17,COc1cc(CC(=O)OCC(=O)NC2CC2)cc(OC)c1OC,10.4
18,O=C(Nc1ccc([N+](=O)[O-])cn1)c1cc(-c2cccc(Cl)c2)nc2ccccc12,-8.44
19,O=c1[nH]c(=S)[nH]c(O)c1N=Nc1cccc(S(=O)(=O)N2CCOCC2)c1,9.03
20,CN1CCN(C(=O)c2cnn(-c3ccccc3)c2NC(=O)c2ccccc2)CC1,-17.8
21,Cc1nc2ccccc2c(=O)n1NC(=O)/C=C/c1ccc(Br)cc1,-1.3
22,O=C(NCCN1CCOCC1)c1ccc2c(c1)ncn2C1CCCC1,-6.39
